Reference: PubChem BioAssay AID623911 (Vanderbilt High Throughput Screening Facility, 2012)
Hit rate of the full screen: of about 2,100 compounds, about 770 (37%) were called active.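 How the source made its calls: active means by-eye trace score of 1 for enhancers or -1 for inhibitors, so actives lie on both sides (some results past the limit were not filed as active); inactive means score 0, or 3 fluorescent, or 4 baseline rise.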 This is one part of the list.

Target: G protein-activated inward rectifier potassium channel 2 (Homo sapiens) + G protein-activated inward rectifier potassium channel 1 (Homo sapiens) (UniProt P48051+P48549)
Sequence (P48051 whole entry, looked up): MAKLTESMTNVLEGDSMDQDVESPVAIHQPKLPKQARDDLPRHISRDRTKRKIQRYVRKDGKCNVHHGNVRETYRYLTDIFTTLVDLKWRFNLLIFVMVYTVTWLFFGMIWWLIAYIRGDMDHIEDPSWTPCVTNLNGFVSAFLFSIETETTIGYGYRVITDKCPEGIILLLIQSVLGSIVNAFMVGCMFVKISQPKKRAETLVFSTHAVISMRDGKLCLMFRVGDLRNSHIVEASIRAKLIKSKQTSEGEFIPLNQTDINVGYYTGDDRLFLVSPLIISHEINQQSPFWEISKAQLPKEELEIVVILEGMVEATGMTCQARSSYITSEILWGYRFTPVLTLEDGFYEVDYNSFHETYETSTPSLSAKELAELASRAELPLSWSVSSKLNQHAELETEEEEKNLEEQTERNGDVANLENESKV
Sequence (P48549 whole entry, looked up): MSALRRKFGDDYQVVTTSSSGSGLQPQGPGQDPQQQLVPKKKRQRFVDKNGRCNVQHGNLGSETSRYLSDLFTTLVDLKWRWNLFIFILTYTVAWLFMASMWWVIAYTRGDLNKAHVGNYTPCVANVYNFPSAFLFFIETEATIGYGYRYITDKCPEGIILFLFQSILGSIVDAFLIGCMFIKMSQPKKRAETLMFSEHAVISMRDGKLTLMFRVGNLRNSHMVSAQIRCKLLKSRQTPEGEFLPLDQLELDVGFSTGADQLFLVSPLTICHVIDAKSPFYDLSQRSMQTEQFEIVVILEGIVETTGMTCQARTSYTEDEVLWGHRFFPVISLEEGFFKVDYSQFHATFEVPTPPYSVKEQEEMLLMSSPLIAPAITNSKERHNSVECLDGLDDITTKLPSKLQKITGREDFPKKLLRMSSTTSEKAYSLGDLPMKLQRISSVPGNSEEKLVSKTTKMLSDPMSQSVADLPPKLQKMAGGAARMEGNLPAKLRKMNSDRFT
Experiment: GIRK1/2 thallium flux modulators, retest, confirmation, cell-based, HEK293 rmGlu8/hGIRK1/2, FluoZin-2 (AID 623911)
Conditions: HEK293 rmGlu8/hGIRK1/2, thallium flux FluoZin-2; actives lie on both sides; glutamate co-added at its EC20 level

| SMILES | manual score |
| --- | --- |
| Cn1cc(CCC(=O)NCc2ccc3c(c2)OCO3)c2ccccc21 | 0 (inactive) |
| CC1(C)CC(=O)c2c(noc2-c2ccccc2)C1 | 0 (inactive) |
| CCC1CCCCN1C(=O)CSc1nnc(-c2ccco2)o1 (centres undefined) | 0 (inactive) |
| COC(=O)C1CCCN1C(=O)c1cccs1 (centres undefined) | 0 (inactive) |
| S=C(NCc1cccs1)Nc1cccc(Cl)c1 | 1 (active) |
| N#CC(C#N)=C1C=C2C=C(N3CCCCCC3)CCC2CC1 (centres undefined) | 3 (inactive) |
| O=C1Nc2ccccc2C12OCC1(CO2)COC2(OC1)C(=O)Nc1ccccc12 (centres undefined) | 0 (inactive) |
| CCOc1ccccc1N1CCN(S(=O)(=O)c2cccs2)CC1 | 0 (inactive) |
| CCCCCC/C(C)=C1/SC(=S)NC1=O | 1 (active) |
| O=C(Nc1ccc(CN2CCOCC2)cc1)c1cc2ccccn2n1 | 0 (inactive) |
| Cc1nnc(NC(=O)CCSc2ccccc2)s1 | 0 (inactive) |
| Cc1ccc(OCC(=O)N/N=C\c2ccc(-c3cccc(C(=O)O)c3)o2)c(C)c1 | 0 (inactive) |
| CC1(C)Cc2ccccc2-c2nnc(SCC(=O)Nc3nc4ccccc4s3)n21 | 0 (inactive) |
| O=C(COc1ccccc1)NNC(=S)NC(=O)c1ccc(Cl)cc1Cl | 1 (active) |
| COC(=O)c1cc(=O)n(CCc2ccc(OC)cc2)c(=Nc2ccc(F)c(Cl)c2)s1 | 0 (inactive) |
| CCOC(=O)C1=C(C)OC(N)=C(C#N)C1c1cncc(-c2ccc(F)cc2)c1 (centres undefined) | -0.5 (inactive) |
| COc1ccc(CNc2nc(-c3cccnc3)nn2C(=O)c2ccco2)cc1 | 0 (inactive) |
| O=C1CN(C(=O)CSc2nc3cc(Cl)ccc3c(=O)n2Cc2ccccc2)c2ccccc2N1 | 1 (active) |
| CC(C)c1cc(C(F)(F)F)n2nc(C(=O)Nc3ccc4c(c3)OCO4)cc2n1 | 0 (inactive) |
| CCc1ccc(-c2nc(CN3CCC(C(=O)NCc4ccco4)CC3)c(C)o2)cc1 | -1 (active) |
| CC(=O)Nc1ccc(S(=O)(=O)NC(C(=O)O)C2=CCC=CC2)cc1 (centres undefined) | 0 (inactive) |
| Cc1cc(C)nc(N2CCCC(C(=O)NCCc3ccc(F)cc3)C2)n1 (centres undefined) | 0 (inactive) |
| CCN(CC)CCCn1c(=S)[nH]c2cc(Cl)ccc2c1=O | 0 (inactive) |
| COc1cccc(-n2c(SCC(=O)NCCC3=CCCCC3)nc3n[nH]c(C)c3c2=N)c1 | -0.5 (inactive) |
| O=C1NC(=S)SC1=C1CCCCCC1 | 1 (active) |

| SMILES | manual score |
| --- | --- |
| CC(C)(C)S(=O)(=O)c1ccc(S(=O)(=O)C(C)(C)C)s1 | 0 (inactive) |
| COC(=O)c1cccc(NC(=S)Nc2cccc(Cl)c2Cl)c1 | 0 (inactive) |
| Cc1ccc2cccc(S(=O)(=O)N3CCN(c4ccccc4F)CC3)c2n1 | -1 (active) |
| CC(C)C(=O)OCC(=O)Nc1ccc(N=Nc2ccccc2)cc1 | 0 (inactive) |
| O=C(CCc1ccccc1)NNC(=S)NC(=O)c1ccc(Cl)cc1 | 1 (active) |
| c1ccc(Cc2nnc(-c3ccccc3)o2)cc1 | 0 (inactive) |
| CCOc1ccc(Nc2ncnc(N)n2)cc1 | 1.5 (inactive) |
| COC(=O)CSc1nc2ncccc2[nH]1 | 0 (inactive) |
| O=c1c2cc(N3CCOCC3)ccc2[nH]c(=S)n1Cc1ccc(Cl)cc1 | 0 (inactive) |
| CCCC(c1c(C)n(C)n(-c2ccccc2)c1=O)c1c(C)n(C)n(-c2ccccc2)c1=O | 0 (inactive) |
| CC(C)Cn1cnc2c(c(-c3ccccc3)c(-c3ccccc3)n2Cc2ccco2)c1=N | -1 (active) |
| COc1ccc(NC(=S)NC(NC(=O)/C=C/c2ccccc2)C(Cl)(Cl)Cl)cc1 (centres undefined) | 1 (active) |
| O=C(CCCCn1c(=O)c2ccccc2n(CC(=O)NC2CCCC2)c1=O)NCc1ccco1 | 0 (inactive) |
| CCCCOC(=S)NC(=O)c1sc2ccccc2c1Cl | 1 (active) |
| O=c1oc(-c2ccc(Br)o2)nc2ccccc12 | 0 (inactive) |
| CC(c1ccc(Cl)cc1)n1c(-c2ccc3ccccc3n2)n[nH]c1=S (centres undefined) | 1 (active) |
| S=c1[nH]cnc2scc(-c3ccccc3)c12 | 1 (active) |
| O=C(COc1c(Br)cc(Br)c2cccnc12)N1CCc2ccccc2C1 | 0 (inactive) |
| CCN(CC)c1ccc(NC(=O)c2nc3nc(C)cc(C(F)F)n3n2)cc1 | 0 (inactive) |
| CC(c1ccccc1)n1c(SCC(=O)N2CC(=O)Nc3ccccc32)nc2ccccc2c1=O (centres undefined) | 0 (inactive) |
| Cc1cccc(NC(=O)NC(C)CCc2ccccc2)c1 (centres undefined) | 1 (active) |
| O=c1c2ccccc2nc(-c2ccccc2)n1/N=C/c1ccc([N+](=O)[O-])cc1 | 0 (inactive) |
| CC(C)CCOP(=O)(c1ccc(N(C)C)cc1)C(O)c1ccccn1 (centres undefined) | 0 (inactive) |
| CCOC(=O)C1CCCN(c2ncnc3c2oc2ccccc23)C1 (centres undefined) | -1 (active) |
| C=CCn1c(=S)[nH]c2nc3c(cc2c1=O)CCCC3 | 1 (active) |

| SMILES | manual score |
| --- | --- |
| CCc1c(C)nc(SCC(=O)N2CCc3ccccc32)[nH]c1=O | 3 (inactive) |
| C=C(C)C1CC=C(C)/C(=N/NC(=O)c2ccc(NC(=O)CCC)cc2)C1 (centres undefined) | 0 (inactive) |
| COc1ccccc1C(=O)N1c2ccccc2Sc2ccccc21 | -1 (active) |
| C=CCSc1nc2sc3c(c2c(=O)n1CC)CCc1ccccc1-3 | 1 (active) |
| CCCCN1C(=O)c2ccccc2C1C(=O)NC1CCCC1 (centres undefined) | 0 (inactive) |
| CNC(=O)c1ccc2nc(NC(C)=O)sc2c1 | -0.5 (inactive) |
| O=C(CSc1nc2ccc(Cl)cc2[nH]1)Nc1ccc2c(c1)CCC2 | 0 (inactive) |
| CN(C)c1nc2ccccc2c(N)c1-c1ccccc1 | -1 (active) |
| CCc1nnc(NC(=O)CSc2nnc(-c3c[nH]c4ccccc34)n2CC)s1 | 0 (inactive) |
| CCc1cc(C(=O)NNC(=S)Nc2ccccc2C)cs1 | 0 (inactive) |
| COC(=O)c1c(NS(=O)(=O)Cc2ccccc2)sc2c1CCCC2 | 1 (active) |
| Fc1ccc(CSc2nc3ccccc3[nH]2)c2ccccc12 | 1 (active) |
| C/C(=N\NC(=O)c1ccccc1O)c1ccc(Br)s1 | 0.5 (inactive) |
| COCCN=c1scc(-c2cccs2)n1/N=C/c1ccc(O)c(O)c1O | 0 (inactive) |
| O=C(CCS(=O)NCc1ccccc1)NCc1ccccc1 (centres undefined) | 0 (inactive) |
| CCC1(C)Cc2c(sc3c2c(=O)n(C)c2nnc(SCc4ccc5c(c4)OCO5)n32)CO1 (centres undefined) | 0 (inactive) |
| CCOC(=O)N1CCN(c2ccc3nnnn3n2)CC1 | 0 (inactive) |
| COC(=O)c1ccc(NS(=O)(=O)c2ccc(SC)cc2)cc1 | 0 (inactive) |
| Cc1cc(/C=c2/sc3nc4ccccc4n3c2=O)c(C)n1-c1ccccn1 | 0 (inactive) |
| CCOc1ccccc1-c1c2cc(O)c(=O)cc-2oc2cc(O)c(O)cc12 | 0 (inactive) |
| Clc1cccc(-c2ccc(/C=N/n3cnnc3)o2)c1Cl | 0 (inactive) |
| CCc1ccc(CNCCNCC(C)O)cc1 (centres undefined) | 1 (active) |
| CCOC(=O)c1c(NS(=O)(=O)c2cccc(OC)c2)sc2c1CCC2 | 1 (active) |
| Cc1oc(-c2cccc(Cl)c2)nc1CN1CCC(C(=O)NCc2ccco2)CC1 | -1 (active) |
